# Results from PubChem BioAssay (Tox21).
# Records with an inconclusive call do not appear. Calls of active or inactive are those of the source. The call rests on the fitted dose curve; in most records, active means well fitted cell-killing curve with a large enough effect in the repeat runs; inconclusive means weak or mixed curves, or effect the other way; inactive means no such curve, though single readings can be large or run the other way.
# Assay: qHTS assay to identify small molecule antagonists of the glucocorticoid receptor (GR) signaling pathway - cell viability counter screen (AID 720693); further: nearly all actives have a fitted effect of over 55% in size
# Conditions: GR-bla HeLa viability, CellTiter-Glo luminescence, 18 h, with 5 nM dexamethasone present; series mostly up to 58.5 µM; viability change, negative = cytotoxic: at the top concentration
# Source text: National Center for Advancing Translational Sciences [NCATS]
# NIH Chemical Genomics Center [NCGC]
# U.S. Environmental Protection Agency [EPA]
# National Institutes of Environmental Health Sciences [NIEHS]
# National Toxicology Program [NTP]
# U.S. Food and Drug Administration [FDA]
# The Glucocorticoid receptor (GR) is one of the members of the nuclear receptor family of ligand-dependent transcription factors. GR plays a critical role in carbohydrate, protein and lipid metabolisms and programmed cell death. CellSensor GR-bla HeLa cell line (Invitrogen) contains a beta-lactamase reporter gene under the control of the glucocorticoid response element stably integrated into HeLa cells, a cervical cancer cell line that expresses glucocorticoid receptor. The activation of the reporter gene under culture conditions can be detected by fluorescence intensity. This cell line has been used to screen the Tox21 10K compound library and to identify the compounds that inhibit the GR signaling. The cytotoxicity of the Tox21 compound library against the GR-bla HeLa cell line was tested in parallel by measuring the cell viability using CellTiter-Glo assay in the same wells.
# Tox21 Assay Protocol Summary:
# The GR-bla HeLa cells were dispensed at 1500 cells/5 ul/well in 1536-well black wall/clear bottom plates using a Multidrop Combi (ThermoFisher Scientific, Waltham, MA) dispenser. After the assay plates were incubated at a 37 C/5% CO2 incubator for 4 hours, 23 nL of compounds dissolved in DMSO, positive controls or DMSO only was transferred to the assay plate by a pintool station (Kalypsys, San Diego, CA), followed by addition of 1 uL of dexamethasone (5 nM, final concentration in the well). The plates were incubated at 37 C for 18 hours. After 1 uL of LiveBLAzerTM B/G FRET substrate was added using a Flying Reagent Dispenser (Aurora Discovery, San Diego, CA), the plates were incubated at room temperature (RT) for 2 hours, and fluorescence intensity was measured by an Envision plate reader (PerkinElmer, Shelton, CT). After measurement of bla assay, 3 ul CellTiter-Glo (Promega, Madison, WI) was added to measure the cytotoxicity and the plates were then incubated at RT for 30 min. The luminescence was measured using a ViewLux (Perkin Elmer) plate reader.
# On the % scale 0 is the no-effect control and ±100 the full control effect; potency means the concentration at half of the fitted maximal effect.
Structure (SMILES),"viability change, negative = cytotoxic",Potency
CCOC(=O)[C@H](CCc1ccccc1)N[C@@H](C)C(=O)N(CC(=O)O)C1Cc2ccccc2C1,-16.8% (inactive),
CCn1cc(C(=O)O)c(=O)c2cc(F)c(N3CCNCC3)cc21,,inactive
Oc1c(I)cc(I)c2cccnc12,6.62% (inactive),
CCC1(CO)COCOC1,-1.31% (inactive),
CC(=O)Nc1ccc(C)cc1C,8.91% (inactive),
COc1ccccc1N1CCN(CC(O)COc2cccc3ccccc23)CC1 (stereo not given),-7.18% (inactive),
COc1ccccc1N1CCN(CCCCNC(=O)c2ccc(-c3ccc(C(C)=O)cc3)cc2)CC1,10.7% (inactive),
O=c1[nH]ncc2ccccc12,0.362% (inactive),
COC(=O)CCS,-0.256% (inactive),
CN(C(=O)CN(CCO)CC(=O)N(C)C(C)(C)Cc1ccccc1)C(C)(C)Cc1ccccc1,-3.68% [at 27 µM] (inactive),
Nc1cccc2c1CN(C1CCC(=O)NC1=O)C2=O (stereo not given),14.4% (inactive),
Oc1cc2c(cc1O)[C@H]1c3ccc(O)c(O)c3OC[C@@]1(O)C2,-4.4% [at 78.9 µM] (inactive),
Nc1ccc(N=Nc2ccccc2)c(N)c1,-26.8% (inactive),
O=C(O)CCCCCCCCCCCBr,-21.5% (inactive),
O=c1[nH]c2ccc(Cl)cc2o1,35% (inactive),
CC1=Nc2ccc3ccccc3c2C1(C)C,8.7% (inactive),
Cc1cc(C)c(N)cc1C,-0.299% (inactive),
CC(=O)[C@H]1[C@H](C#N)C[C@H]2[C@@H]3CC=C4C[C@@H](O)CC[C@]4(C)[C@H]3CC[C@@]21C,-5.5% (inactive),
CCCCCCNC(=O)n1cc(F)c(=O)[nH]c1=O,16.7% (inactive),
O=c1cc(-c2ccccc2)oc2ccc3ccccc3c12,,54.9 µM (active)

Structure (SMILES),"viability change, negative = cytotoxic",Potency
CC(C)=CCC1C(=O)N(c2ccccc2)N(c2ccccc2)C1=O,-13.5% (inactive),
C(=C\c1ccccc1)/c1ccccc1,-2.06% [at 78.9 µM] (inactive),
CN1C(=O)OC(C)(C)C1=O,,inactive
CCC(=O)OC,-3.57% [at 78.9 µM] (inactive),
C=C1c2cccc(O)c2C(O)=C2C(=O)[C@]3(O)C(O)=C(C(N)=O)C(=O)[C@@H](N(C)C)[C@@H]3[C@@H](O)[C@H]12,-4.97% [at 27 µM] (inactive),
O=c1c(O)c(-c2ccc(O)cc2)oc2cc(O)cc(O)c12,,inactive
CN(C)CCC=C1c2ccccc2C=Cc2ccccc21,-11% (inactive),
CCOC(C)=O,,inactive
COC(=O)CS,0.0706% (inactive),
CC(CCC(=O)O)C(=O)O (stereo not given),9.6% (inactive),
C[C@@H](O[C@H]1OCCN(Cc2n[nH]c(=O)[nH]2)[C@H]1c1ccc(F)cc1)c1cc(C(F)(F)F)cc(C(F)(F)F)c1,,21.3 µM (active)
O=C(OC(=O)c1ccccc1)c1ccccc1,0.105% [at 78.9 µM] (inactive),
C=C/C(C)=C/C/C=C(\C)CCC=C(C)C,2.15% (inactive),
CC1(C)S[C@@H]2[C@H](NC(=O)C(c3ccccc3)S(=O)(=O)O)C(=O)N2[C@H]1C(=O)O (stereo not given in full),-2.79% (inactive),
CCOC(=O)c1ccc(OCCN2C[C@H](O)[C@@H](O)[C@H](O)[C@H]2CO)cc1,6.55% (inactive),
CCCCCCCC/C=C\CCCCCCCCCCCC(=O)O,-5.31% [at 78.9 µM] (inactive),
CC(C)=CC(=O)C=C(C)C,8.25% (inactive),
CCC(OCCCOC)OC(C)=O (stereo not given),15.9% [at 78.9 µM] (inactive),
CCOc1ccc(Cc2nccc3cc(OCC)c(OCC)cc23)cc1OCC,2.13% [at 27 µM] (inactive),
C=C(C)CCCC(C)CCO (stereo not given),7.29% (inactive),
